The results in this text go back to PubChem BioAssay (NCI).

About 83,000 compounds went through this panel and 20% of them were active in at least one assay; those are over-represented in the sample as a whole.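 Negative percent growth values reflect cell death: -40 means 40% of the cells present at the start died, and -100 means all died.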 A number with no mark means an inactive call. The source made the active and inactive calls. Rule for the calls: active = growth percent below 10; inactive = the rest.

The test relates to HT29 colon. As to the kind of experiment: NCI-60 one-dose screen, 48 h (100 = growth as untreated, 0 = no growth, -100 = all killed). As to conditions: 10 µM unless noted.
Turning to `FC(F)(F)c1cc(-c2nnc3n2N=C(N2CCCC2)CS3)cc(C(F)(F)F)c1`, the growth is 86.2%.

As to `Clc1ccc(C2=NN(c3ccc(Cl)cc3)C(c3cccc(Nc4ccnc5cc(Cl)ccc45)c3)C2)cc1` (stereo not given), the growth was 77.9%.

In the case of `C=CCN(/C=C/CN(CC=C)CC=C)CC=C`, the growth was 100%.

Take `COc1ccc(-c2nnc3c4[nH]cnc4ncn23)c(OC)c1`: the growth was 19.5%.

Regarding `Cc1ccc(S(=O)(=O)NCCN2c3nc4ccccc4cc3Sc3cc4ccccc4nc32)cc1`, the growth was 56.1%.

For the compound `O=C(CNC(=O)c1cccc2ccccc12)Nc1ccccc1Oc1cccc(O)c1`, the growth is 14.8% [5 µM].

As to `COc1ccc2c(=O)c(OC)c(-c3cc(OC)c(OC)c(OC)c3)oc2c1`, the growth was 98.2%.

Regarding `COc1cnc2c(c1)C(=O)c1c-2n(CCCN2CCC(O)CC2)c(=O)c2cc(F)ccc12`, the growth is -20.6% (active).

For the compound `O=C(/C=C/c1c(-c2ccccc2)[nH]c2ccccc12)S(=O)(=O)c1ccccc1`, the growth is 34%.

Turning to `O=C(Nc1nc2c(C(F)(F)F)cccc2s1)c1cc(Cl)ccc1O`, the growth is 0.653% (active).

Regarding `CCN(CC)CCOCC[C@H]1CC[C@H]2[C@@H]3[C@H](C)Cc4cc(OS(N)(=O)=O)ccc4[C@H]3CC[C@]12C`, the growth is -63.8% (active).

For `NS(=O)(=O)c1ccc(N2CC(c3nc4ccccc4[nH]3)CC2=O)cc1` (stereo not given), the growth is 97.8%.

Regarding `COc1cnc2c(c1)C(=O)c1c-2n(CCCN2CCCC2)c(=O)c2cc(F)ccc12`, the growth was -31.2% (active).

In the case of `COc1ccc(-n2cnc3cc(C(=O)N4CCCCC4)ccc32)cc1`, the growth is 102%.

Consider `COc1cc(-c2n[nH]nc2-c2ccccn2)cc(OC)c1OC`, for which the growth was 112%.

In the case of `COc1cc(C2=NN(C=O)C(c3cccc(Nc4ccnc5cc(Cl)ccc45)c3)C2)cc(OC)c1OC` (stereo not given), the growth was 22%.

As for `Cc1sc2nc(NCc3ccccc3)[nH]c(=O)c2c1C`, the growth is 13.3%.

Take `CC(=O)N1N=C(c2ccc(Nc3nc(NCCO)nc(NCCO)n3)cc2)CC1c1ccc(Cl)cc1` (stereo not given): the growth was 86.8%.

On to `COc1ccc(N2CCN(CC(=O)N3CCN(c4nnc(-c5ccc(Cl)cc5)c(-c5ccc(Cl)cc5)n4)CC3)CC2)cc1`, for which the growth was 40.9%.

For the compound `C1CCC(C(CC2CCCCN2)C2CCCCC2)CC1` (stereo not given), the growth is -53.8% (active).

With `Cc1cc2c(cc1C)[n+](Cc1ccc3ccccc3c1)cn2Cc1ccc2ccccc2c1`, the growth was -83.3% (active).

Regarding `COc1ccc(Oc2ccccc2NC(=O)CNC(=O)c2cccc3ccccc23)cc1`, the growth is 2.75% [5 µM] (active).

Consider `COc1cccc(N2CCN(CC(=O)N3CCN(c4nnc(-c5ccc(Cl)cc5)c(-c5ccc(Cl)cc5)n4)CC3)CC2)c1`, for which the growth was 51%.

`CC(=O)N1N=C(c2ccc3c(c2)OCO3)CC1c1c(C)nn(-c2ccccc2)c1N(C)Cc1ccccc1` (stereo not given): the growth was 49.8%.

Turning to `COc1ccc(C(=O)/C=C/c2cccc(Nc3ccnc4cc(Cl)ccc34)c2)cc1`, the growth was 1.05% (active).

Consider `COc1cc(C2CC(C3C(=O)N(C)C(=O)N(C)C3=O)=NN2c2cc(Cl)cc(Cl)c2)cc(OC)c1OC` (stereo not given), for which the growth is 91.6%.

`O=C1NC(=O)/C(=C\c2ccco2)S1`: the growth was 114%.

With `COc1ccc2nc(-c3ccc(Cl)cc3)cc(-c3nnc(SCC(=O)Nc4ccc(C(C)=O)cc4)n3-c3ccccc3)c2c1`, the growth was 78.6%.

For the compound `O=C(CNC(=O)c1cccc2ccccc12)Nc1ccccc1Cc1ccccc1`, the growth was 4.74% [5 µM] (active).

As to `CCCCc1n(Cc2ccc3ccccc3c2)cc[n+]1Cc1ccc2ccccc2c1`, the growth is -34.4% (active).

Consider `COc1cc(C2CC(C3C(=O)N(C)C(=O)N(C)C3=O)=NN2C=O)cc(OC)c1OC` (stereo not given), for which the growth is 76.2%.

As for `Nc1ncnc2c1CN(Cc1ccccc1)CC2`, the growth is 104%.

For the compound `CCOC(=O)c1sc(NC(=O)COc2cccc(/C=C3\Cc4ccc(Cl)cc4C3=O)c2)nc1C`, the growth was 118%.

Take `COC(=O)[C@H](CCCCNC(=O)OCc1ccccc1)NC(=O)[C@@H](NC(=O)Nc1cc(C(F)(F)F)cc(C(F)(F)F)c1)C(C)C`: the growth is -60.8% [100 µM] (active).

Take `CCN(CC)c1ccc(C(=C2C=CC(=[N+](CC)Cc3cccc(S(=O)(=O)O)c3)C=C2)c2ccc(N(CC)Cc3cccc(S(=O)(=O)O)c3)cc2)cc1`: the growth was 12.8%.

As to `O=C(CNC(=O)c1cccc2ccccc12)Nc1ccccc1Oc1ccc(O)cc1`, the growth is 4.1% [5 µM] (active).

For `COc1cc(C(=O)/C=C/c2cccc(Nc3ccnc4cc(Cl)ccc34)c2)cc(OC)c1OC`, the growth was -90% (active).

Turning to `CN1C(=O)C(C2=NN(C=O)C(c3ccc(F)cc3)C2)C(=O)N(C)C1=O` (stereo not given), the growth is 91.7%.

For `O=CN1N=C(c2ccc(Nc3ccnc4cc(Cl)ccc34)cc2)CC1c1ccc(Cl)cc1` (stereo not given), the growth was 5.55% (active).

`COc1cccc(-c2nc3cc(NC(=O)c4ccc(Cl)c(C#N)c4)ccc3o2)c1`: the growth was -3.37% (active).
